# Experimental data taken from PubChem BioAssay (NCATS).
# Records with an inconclusive call do not appear. Entries that show only a call come without a potency. Activity calls are given as the source filed them. Unless noted, calls come from the whole dose curve. Square brackets hold non-standard residues; d marks the D form. Peptide text beside a SMILES is read from it. ξ: configuration not given here. d(hArg(Et2)) = CCN=C(NCC)NCCCC[C@@H](N)C(=O)O; hArg(Et2) = CCN=C(NCC)NCCCC[C@H](N)C(=O)O; Phe(4-Cl) = N[C@@H](Cc1ccc(Cl)cc1)C(=O)O; ξ2Nal = NC(Cc1ccc2ccccc2c1)C(=O)O; 3Pal = N[C@@H](Cc1cccnc1)C(=O)O; ξP = O=C(O)C1CCCN1
# Tests used:
# [1] = Primary qHTS for inhibitors of SARS-S pseudo-typed particle cell entry (AID 1479145); details: outcome: dose series up to 57.1 µM unless noted; note: nearly all actives have a fitted effect of over 45% in size; note: potency is the fitted concentration of half-maximal effect
# [2] = Primary qHTS for Huh7 cytotoxicity: counterscreen for inhibitors of MERS-S pseudotyped particle cell entry (AID 1479147); details: outcome: dose series up to 57.1 µM unless noted
# [3] = Primary qHTS for inhibitors of MERS-S pseudo-typed particle cell entry (AID 1479149); details: outcome: dose series up to 57.1 µM unless noted; note: nearly all actives have a fitted effect of over 60% in size
# [4] = Primary qHTS for Vero E6 cytotoxicity: counterscreen for inhibitors of SARS-S pseudo-typed particle cell entry (AID 1479150); details: outcome: dose series up to 57.1 µM unless noted
# [5] = molecular target: Cytochrome P450 2D6 (Homo sapiens) (UniProt P10635); experiment: Cytochrome P450 family 2 subfamily D member 6 (CYP2D6) small molecule antagonists: luciferase biochemical (cell-free) qHTS assay (AID 1645840; active = well fitted curve in the direction sought with a large enough effect in the repeat runs; an effect the other way counts as inactive or inconclusive; note: nearly all actives have a fitted effect of over 55% in size; note: potency is the fitted concentration of half-maximal effect)
# Outline: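 P450-Glo CYP2D6 system: proluciferin substrate converted by enzyme to luciferin, read by luminescence proportional to activity. Enzyme-substrate mix with compound 10 min at room temperature, then NADPH regeneration 1 h before detection reagent.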
# [6] = molecular target: Cytochrome P450 2C9 (Homo sapiens) (UniProt P11712); experiment: Cytochrome P450 family 2 subfamily C member 9 (CYP2C9) small molecule antagonists: luciferase biochemical (cell-free) qHTS assay (AID 1645842; active = well fitted curve in the direction sought with a large enough effect in the repeat runs; an effect the other way counts as inactive or inconclusive; note: potency is the fitted concentration of half-maximal effect; nearly all actives have a fitted effect of over 55% in size)
# Outline: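 P450-Glo CYP2C9 system: proluciferin substrate with enzyme in mix containing 0.4% BSA, 10 min at room temperature, then NADPH regeneration solution added and incubated 1 h at 37C. Detection reagent stopped reaction; luminescence read after 20 min as RLU.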
# [7] = Cytotoxicity counterscreen for inhibitors of SARS-CoV-2 cell entry (AID 1645845); details: outcome: dose series up to 57.1 µM unless noted; note: nearly all actives have a fitted effect of over 50% in size
# Outline: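 ATP-content luminescence (ATPLite 1step, 15 min RT) read after 48 h compound exposure of Expi293F cells stably expressing human ACE2; normalized to cells-only wells and media-only wells.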
# [8] = Primary qHTS to identify inhibitors of SARS-CoV-2 cell entry (AID 1645846); details: SARS-CoV-2 pseudovirus cell entry assay, luminescence; note: nearly all actives have a fitted effect of over 45% in size; note: potency is the fitted concentration of half-maximal effect
# Outline: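 Using luciferase-reporting pseudoviruses carrying Wuhan-Hu-1 spike, the screen tracks entry into stably ACE2-expressing cells over 48 hr. Activity is expressed relative to spike particles versus particles lacking any fusion protein.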
# [9] = molecular target: Glutathione peroxidase 1 (Homo sapiens) (UniProt P07203); experiment: Primary qHTS Assay for Inhibitors of Recombinant Selenoprotein Glutathione Peroxidase 1 (GPX1) (AID 1845191; active = well fitted curve in the direction sought with a large enough effect; an effect the other way counts as inactive or inconclusive; note: nearly all actives have a fitted effect of over 65% in size)
# Outline: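 NADPH consumption tracked by fluorescence at 340/450 nm between t=0 and t=15 min, room temperature. Final mix: 10 nM GPX1, 100 nM glutathione reductase, 1 mM GSH, 0.5 mM NADPH, 0.5 mM cumene hydroperoxide, 0.01% BSA; 30 min compound–enzyme preincubation.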
# [10] = molecular target: Phospholipid hydroperoxide glutathione peroxidase GPX4 (Homo sapiens) (UniProt P36969); experiment: Primary qHTS Assay for Inhibitors of Recombinant Selenoprotein Glutathione Peroxidase 4 (GPX4) (AID 1845192; active = well fitted curve in the direction sought with a large enough effect; an effect the other way counts as inactive or inconclusive; note: nearly all actives have a fitted effect of over 65% in size; note: potency is the fitted concentration of half-maximal effect)
# Outline: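 NADPH consumption followed by fluorescence at 340/450 nm, t=0 and after 15 min at room temperature. Reaction started with cumene hydroperoxide (0.5 mM final) after 30 min compound–GPX4 preincubation; final 200 nM GPX4, 100 nM GR, 1 mM GSH, 0.5 mM NADPH.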
# [11] = Confirmatory qHTS to identify inhibitors of SARS-CoV-2 cell entry (AID 1645844); note: nearly all actives have a fitted effect of over 45% in size; note: potency is the fitted concentration of half-maximal effect
# Outline: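 Luminescence entry read-out after 48 h: spike-pseudotyped MLV particles (Wuhan-Hu-1, 19-aa C-terminal truncation) added to compound-pretreated (1 h) HEK293-ACE2 cells; Data were normalised to bald PP and spike PP wells.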
# [12] = VSVG counterscreen qHTS to identify inhibitors of SARS-CoV-2 cell entry (AID 1645847); note: nearly all actives have a fitted effect of over 65% in size; note: potency is the fitted concentration of half-maximal effect
# Outline: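 Entry of VSV-G pseudotyped particles into human ACE2-expressing HEK293 cells was measured by luciferase luminescence 48 h after infection, with compound added 1 h beforehand.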
# [13] = activity change, negative = inhibition: at 57.1 µM (top of the series) unless noted, outcome: at 57.1 µM (top of the series) unless noted
# Phospholipid hydroperoxide glutathione peroxidase GPX4 (Homo sapiens), sequence (P36969 whole entry, looked up): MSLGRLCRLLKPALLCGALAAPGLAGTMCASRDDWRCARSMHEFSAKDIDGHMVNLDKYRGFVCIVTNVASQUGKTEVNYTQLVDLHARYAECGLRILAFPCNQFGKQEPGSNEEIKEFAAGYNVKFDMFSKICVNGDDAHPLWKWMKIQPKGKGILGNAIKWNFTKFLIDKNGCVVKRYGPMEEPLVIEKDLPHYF
# Glutathione peroxidase 1 (Homo sapiens), sequence (P07203 whole entry, looked up): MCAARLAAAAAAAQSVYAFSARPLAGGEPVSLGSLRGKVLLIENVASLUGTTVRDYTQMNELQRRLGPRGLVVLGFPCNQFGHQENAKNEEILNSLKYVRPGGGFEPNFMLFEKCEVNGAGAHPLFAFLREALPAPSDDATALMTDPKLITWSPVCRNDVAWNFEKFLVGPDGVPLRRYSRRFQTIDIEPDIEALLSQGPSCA
# Cytochrome P450 2C9 (Homo sapiens), sequence (P11712 whole entry, looked up): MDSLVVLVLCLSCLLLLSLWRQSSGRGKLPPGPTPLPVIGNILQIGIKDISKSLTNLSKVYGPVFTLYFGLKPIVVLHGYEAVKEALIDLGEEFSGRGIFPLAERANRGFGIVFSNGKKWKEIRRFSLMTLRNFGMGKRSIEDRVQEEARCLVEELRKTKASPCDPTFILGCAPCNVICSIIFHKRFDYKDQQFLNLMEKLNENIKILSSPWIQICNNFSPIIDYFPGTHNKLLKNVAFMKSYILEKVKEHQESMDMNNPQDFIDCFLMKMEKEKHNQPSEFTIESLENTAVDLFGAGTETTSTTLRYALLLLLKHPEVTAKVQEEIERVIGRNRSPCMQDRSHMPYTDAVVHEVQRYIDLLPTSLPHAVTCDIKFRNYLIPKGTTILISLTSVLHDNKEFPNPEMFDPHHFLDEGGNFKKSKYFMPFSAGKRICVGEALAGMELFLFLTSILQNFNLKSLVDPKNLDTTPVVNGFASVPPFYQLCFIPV
# Cytochrome P450 2D6 (Homo sapiens), sequence (P10635 whole entry, looked up): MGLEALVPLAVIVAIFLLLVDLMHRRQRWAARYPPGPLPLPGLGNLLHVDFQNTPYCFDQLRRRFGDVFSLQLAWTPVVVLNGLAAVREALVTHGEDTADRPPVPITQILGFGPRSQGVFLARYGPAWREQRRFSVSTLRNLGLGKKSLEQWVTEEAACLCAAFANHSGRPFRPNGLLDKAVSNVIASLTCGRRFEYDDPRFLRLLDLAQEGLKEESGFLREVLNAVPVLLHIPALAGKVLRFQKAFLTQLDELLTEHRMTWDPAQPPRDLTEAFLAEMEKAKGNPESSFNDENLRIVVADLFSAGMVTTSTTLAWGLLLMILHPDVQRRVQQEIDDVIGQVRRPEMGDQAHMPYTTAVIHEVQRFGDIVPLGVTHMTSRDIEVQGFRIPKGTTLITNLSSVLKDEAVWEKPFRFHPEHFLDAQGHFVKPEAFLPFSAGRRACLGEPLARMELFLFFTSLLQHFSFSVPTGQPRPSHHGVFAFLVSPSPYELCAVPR
smiles,measurement,setting,value
CC1(C)[C@H](C=C(Cl)Cl)[C@@H]1C(=O)OCc1c(F)c(F)cc(F)c1F,Potency,[1],inactive
same,Potency,[2],inactive
same,Potency,[3],inactive
same,Potency,[4],inactive
same,Potency,[5],inactive
same,Potency,[6],12 µM (active)
same,Potency,[7],inactive
same,Potency,[8]; [13],inactive
same,Potency,[9],inactive
same,Potency,[10],inactive
NCCNc1ccc(NCCN)c2c1C(=O)c1ccncc1C2=O,Potency,[1],11.2 µM (active)
same,Potency,[2],inactive
same,Potency,[3],inactive
same,Potency,[4],inactive
same,Potency,[11],1.52 µM (active)
same,Potency,[8]; [13],7.94 µM (active)
same,Potency,[12],3.04 µM (active)
CCCCN=C(N)NC(=N)N,outcome,[1],inactive [setting not given]
same,outcome,[2],inactive [setting not given]
same,outcome,[3],inactive [setting not given]
same,outcome,[4],inactive [setting not given]
same,outcome,[11],inactive
same,outcome,[7],inactive [setting not given]
same,outcome,[8]; [13],inactive [setting not given]
O=S(=O)(O)CCCS(=O)(=O)O,Potency,[1],inactive
same,Potency,[2],inactive
same,Potency,[3],inactive
same,Potency,[4],inactive
same,Potency,[7],inactive
CCCCOC(=O)C(=O)Nc1cccc(-c2nn[nH]n2)c1,Potency,[1],inactive
same,Potency,[2],inactive
same,Potency,[3],inactive
same,Potency,[4],inactive
CC(C)OC(=O)CCC/C=C\C[C@@H]1[C@@H](CC[C@@H](O)CCc2ccccc2)[C@H](O)C[C@@H]1O,"activity change, negative = inhibition",[1],-26.3% [at 11.4 µM] (inactive)
same,"activity change, negative = cytotoxicity",[2],-6.62% [at 11.4 µM] (inactive)
same,outcome,[3],inactive [at 11.4 µM]
same,"activity change, negative = cytotoxicity",[4],3.55% [at 11.4 µM] (inactive)
same,"activity change, negative = cytotoxicity",[7],-2.53% [at 11.3 µM] (inactive)
CCO/N=C(\C(=O)N[C@@H]1C(=O)N2C(C(=O)O)=C(Sc3nc(-c4cc[n+](C)cc4)cs3)CS[C@H]12)c1nsc(NP(=O)(O)O)n1,Potency,[1],inactive
same,Potency,[2],inactive
same,Potency,[3],inactive
same,Potency,[4],inactive
C[C@H](NCCc1ccc(O)cc1)[C@H](O)c1ccc(O)cc1,Potency,[1],inactive
same,Potency,[2],inactive
same,Potency,[3],inactive
same,Potency,[4],inactive
C[N+]1(C)[C@@H]2CC(OC(=O)C(O)(c3cccs3)c3cccs3)C[C@H]1[C@H]1O[C@@H]12 (stereo not given in full),Potency,[1],inactive
same,Potency,[2],inactive
same,Potency,[3],inactive
same,Potency,[4],inactive
CC[C@H]1OC(=O)C[C@@H](O)[C@H](C)[C@@H](OC2OC(C)C(O)C(N(C)C)C2O)[C@@H](CCN2CCCCC2)C[C@@H](C)C(=O)/C=C/C(C)=C/[C@@H]1CN1CCCCC1 (stereo not given in full),Potency,[1],inactive
same,Potency,[2],inactive
same,Potency,[3],inactive
same,Potency,[4],inactive
same,Potency,[7],inactive
CCNC(=NCCCC[C@H](NC(=O)[C@H](CC(C)C)NC(=O)[C@@H](CCCCN=C(NCC)NCC)NC(=O)[C@@H](Cc1ccc(O)cc1)NC(=O)[C@@H](CO)NC(=O)[C@H](Cc1cccnc1)NC(=O)[C@H](Cc1ccc(Cl)cc1)NC(=O)C(Cc1ccc2ccccc2c1)NC(C)=O)C(=O)N1CCCC1C(=O)N[C@H](C)C(N)=O)NCC (stereo not given in full) (Ac-[ξ2Nal][Phe(4-Cl)][3Pal][dS][dY][d(hArg(Et2))]L[hArg(Et2)][ξP][dA]-NH2),Potency,[1],inactive
same,Potency,[2],inactive
same,Potency,[3],inactive
same,Potency,[4],inactive
same,Potency,[11],1.21 µM (active)
same,Potency,[12],0.857 µM (active)
CC(=O)OCC1=C(C(=O)O)N2C(=O)[C@@H](NC(=O)CC#N)[C@H]2SC1,Potency,[1],inactive
same,Potency,[2],inactive
same,Potency,[3],inactive
same,Potency,[4],inactive
same,Potency,[7],inactive
[2H]C([2H])([2H])C(CCC[C@@H](C)[C@H]1CC[C@H]2/C(=C/C=C3\C[C@@H](O)C[C@H](O)C3=C)CCC[C@]12C)C([2H])([2H])[2H],Potency,[1],inactive
same,Potency,[2],inactive
same,Potency,[3],inactive
same,Potency,[4],inactive
CCCCCCCCCCCCCCCCCCCCCC(=O)Nc1ccn([C@@H]2O[C@H](CO)[C@@H](O)[C@@H]2O)c(=O)n1,Potency,[1],inactive
same,Potency,[2],inactive
same,Potency,[3],inactive
same,Potency,[4],inactive
same,Potency,[11],inactive
same,Potency,[7],inactive
same,"activity change, negative = inhibition",[8]; [13],-93.7% [at 27.1 µM]
same,Potency,[12],inactive
CO/N=C(\C(=O)N[C@@H]1C(=O)N2C(C(=O)O)=C(CSc3nnnn3C)CS[C@H]12)c1csc(N)n1,Potency,[1],inactive
same,Potency,[2],inactive
same,Potency,[3],inactive
same,Potency,[4],inactive
same,Potency,[7],inactive
Nc1nc2c(c(=O)[nH]1)N(C=O)C(CNc1ccc(C(=O)N[C@@H](CCC(=O)O)C(=O)O)cc1)CN2 (stereo not given in full),"activity change, negative = inhibition",[1],-33% [at 0.573 µM] (inactive)
same,"activity change, negative = cytotoxicity",[2],2.64% [at 0.573 µM] (inactive)
same,outcome,[3],inactive [at 0.573 µM]
same,"activity change, negative = cytotoxicity",[4],2.47% [at 0.573 µM] (inactive)
CC(C)C[C@H](NC(=O)[C@@H](Cc1c[nH]c2ccccc12)NC(=O)[C@H](Cc1ccc(O)cc1)NC(=O)[C@H](CO)NC(=O)[C@H](Cc1c[nH]c2ccccc12)NC(=O)[C@H](Cc1cnc[nH]1)NC(=O)[C@@H]1CCC(=O)N1)C(=O)N[C@@H](CCCN=C(N)N)C(=O)N1CCC[C@H]1C(=O)NCC(N)=O,Potency,[1],inactive
same,Potency,[2],inactive
same,Potency,[3],inactive
same,Potency,[4],inactive
same,Potency,[7],inactive
CC(Cc1ccc2c(c1)OCO2)NCC(O)c1ccc(O)c(O)c1 (stereo not given),Potency,[1],inactive
same,Potency,[2],inactive
same,Potency,[3],inactive
same,Potency,[4],inactive
same,Potency,[5],0.674 µM (active)
same,Potency,[6],15.1 µM (active)
same,Potency,[7],inactive
same,Potency,[9],inactive
same,Potency,[10],15.8 µM (active)
O=[N+]([O-])c1ccc(/C=C/c2cccc(CO)n2)o1,Potency,[1],inactive
same,Potency,[2],inactive
same,Potency,[3],inactive
same,Potency,[4],inactive
O=C([O-])C[O-].[Pt+2],Potency,[1],inactive
same,Potency,[2],inactive
same,Potency,[3],inactive
same,Potency,[4],inactive
CCOC(=O)COc1ccc2c(=O)cc(-c3ccccc3)oc2c1,Potency,[1],inactive
same,Potency,[2],inactive
same,Potency,[3],inactive
same,Potency,[4],inactive
O1[As]2O[As]1O2,Potency,[1],inactive
same,Potency,[2],inactive
same,Potency,[3],inactive
same,Potency,[4],inactive
same,Potency,[11],19.2 µM (active)
same,Potency,[12],15.2 µM (active)
same,Potency,[9],inactive
same,Potency,[10],inactive
C=C1C[C@@H]2CC[C@@]34C[C@H]5O[C@H]6[C@@H](O3)[C@H]3O[C@H](CC[C@@H]3O[C@H]6[C@H]5O4)CC(=O)C[C@@H]3[C@@H](OC)[C@@H](C[C@H](O)CN)O[C@H]3C[C@H]3O[C@@H](CC[C@@H]1O2)C[C@@H](C)C3=C,Potency,[1],inactive
same,Potency,[2],inactive
same,Potency,[3],inactive
same,Potency,[4],inactive
same,Potency,[11],0.221 µM (active)
same,Potency,[7],inactive
same,"activity change, negative = inhibition",[8]; at 11.3 µM (top of the series),-91.9%
same,"activity change, negative = inhibition",[8]; at 57.1 µM (top of the series),-84.4%
same,Potency,[12],0.111 µM (active)
